RE007 growth inh: less growth of the S. pombe RE007 Vpr strain; S. pombe RE007 Vpr strain, BacTiter-Glo ATP luminescence, 24 h; Potency, µM (series often up to 92.2 µM), actives largely listed as inhibitors; 360,000 tested, 0.21% active; active means well fitted falling curve with a large enough effect; inconclusive means small, poorly fitted or top-dose-only effect; inactive means no such curve, though single readings can be large or run the other way; further: nearly all actives have a fitted effect of over 50% in size
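Fission yeast RE007 carrying one integrated HIV-1 vpr copy, seeded at OD 0.01 in PMG+AL medium with 23 nL pinned compound. Grown 24 h at 30 degrees; viability read by BacTiter-Glo luminescence after 5 min.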
TbPYK inhibitor: blocks Trypanosoma brucei pyruvate kinase; Potency, µM (series often up to 76.8 µM), usual class: inhibitors; Q57TT1; 410,000 tested, 0.12% active; TbPYK enzyme, Kinase-Glo Plus ATP luminescence, 45 min; further: nearly all actives have a fitted effect of over 50% in size
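ADP (130 uM final) triggers the TbPYK reaction after compound addition; incubation is 45 min at room temperature. Kinase-Glo Plus is then added and luminescence imaged. Normalized data are fitted to concentration-effect curves.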
LmPK inh: blocks Leishmania mexicana pyruvate kinase activity. purified LmPK, Kinase-Glo ATP luminescence, 1 h. Potency, µM (highest dose often 57.5 µM), most hits filed as inhibitors. 290,000 tested, 0.37% active
Target sequence (Q27686 whole entry, looked up): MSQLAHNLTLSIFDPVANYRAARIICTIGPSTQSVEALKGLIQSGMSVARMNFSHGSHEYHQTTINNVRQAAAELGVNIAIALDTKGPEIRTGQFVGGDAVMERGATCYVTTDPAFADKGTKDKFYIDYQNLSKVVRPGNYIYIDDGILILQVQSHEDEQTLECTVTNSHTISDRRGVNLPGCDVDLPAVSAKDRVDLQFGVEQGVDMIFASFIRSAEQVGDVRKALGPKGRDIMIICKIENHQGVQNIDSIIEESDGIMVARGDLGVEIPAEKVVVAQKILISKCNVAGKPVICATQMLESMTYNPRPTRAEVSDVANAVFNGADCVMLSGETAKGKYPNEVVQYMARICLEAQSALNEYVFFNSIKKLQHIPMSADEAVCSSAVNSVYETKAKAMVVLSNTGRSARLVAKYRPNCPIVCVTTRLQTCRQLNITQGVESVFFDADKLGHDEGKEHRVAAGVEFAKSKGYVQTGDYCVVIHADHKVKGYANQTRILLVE
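Purified LmPK (0.1 nM) with 0.5 mM PEP and 0.1 mM ADP in imidazole buffer pH 7.2 with MgCl2/KCl, 1 h at room temperature. ATP formed was read by luciferase luminescence and normalized to no-enzyme and uninhibited controls.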
Sm TGR block: S. mansoni TGR enzyme inhibition; purified TGR, DTNB reduction, TNB absorbance 405 nm; 360,000 tested, 3% active; Potency, µM (series often up to 114 µM), actives largely listed as inhibitors; AID 485364; Q962Y6; further: nearly all actives have a fitted effect of over 60% in size
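First, TGR (20 nM dispensed) and NADPH were mixed with compound. Second, a 15 min room-temperature incubation followed. Third, further NADPH and then DTNB were added to start the reaction. Finally, TNB absorbance was monitored kinetically.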
A number is an active result; n = inactive; u = inconclusive; x = no result shown; [ ] = dose if it differs, or a comment. Rows were chosen to be rich in hits. Some 3% of all compounds tested hit in one or more screens of this group. Unless noted, the call rests on the fitted dose curve; in most records, active means well fitted curve in the direction sought with a large enough effect; inconclusive means small, poorly fitted or top-dose-only effect, or another doubt; inactive means no such curve, though single readings can be large; an effect the other way counts as inactive or inconclusive.

SMILES	RE007 growth inh	TbPYK inhibitor	LmPK inh	Sm TGR block
CCOC(=O)N1CCN(S(=O)(=O)Cc2ccccc2)CC1	n	n	n	n
CNc1ccc(-c2cccc([N+](=O)[O-])c2)cn1	n[18.4 µM]	n	x	x
COC(=O)COc1ccc(/C=C2\C(=O)NC(=S)N(c3ccc(C)cc3)C2=O)cc1OC	n	u	n	13µM
COCCc1ncc(CN2CCCCC2C(=O)Nc2ccc(Oc3ccccc3)nc2)cn1 (stereo not given)	n	n	n	n
C/C=C/C=C\C(=O)Nc1cccc(C2=NOC3(C2)C[C@@H](C(N)=O)N(C(=O)/C(C)=C/C)C3)c1 (stereo not given in full)	n	n	n	2.5µM
Cc1cccc(NC(=O)C2CC(=O)n3ncnc3N2)c1 (stereo not given)	n	n	n	n
O=C(/C=C/c1ccccc1)CC(O)(c1ccccc1)C(F)(F)F (stereo not given)	n	n	n	28.2µM
O=C(c1ccccc1Cl)n1nc(-c2cccnc2)nc1NCc1ccc(F)cc1	x	n	x	n
Cc1sc2nc(CN3CCCC3)nc(Cl)c2c1C	n	n	n	7.08µM
CC(C)(C)C(=O)/C(=C\c1ccc([N+](=O)[O-])cc1)n1cncn1	x	x	n	2.24µM
CN=c1sc2c(n1C)C(=O)c1ccccc1C2=O	10µM	n	x	x
Cc1cc(-c2ccc(S(=O)(=O)Nc3ccc(Cl)cc3C)cc2)on1	x	n	x	n
Cc1ccc(O)c(C2=Nc3ccccc3N=C(c3cccc(F)c3)C2)c1	x	x	x	n
Cc1noc(/C=C/c2ccco2)c1S(=O)(=O)N1CCC(C(=O)N(C)Cc2ccccc2)CC1	n	n	n	13µM
c1ccc(-c2noc(-c3ccco3)n2)nc1	n	n	16µM	n
Cc1oc(C)c2c(=O)ccc3c(c12)OC(N)=C(C#N)C3c1ccc(F)cc1 (stereo not given)	n	n	n	18µM
COc1cc(OC)c(C2CC(=O)N3CN(c4ccc(C)cc4)CSC3=C2C#N)cc1OC (stereo not given)	n	1.6µM	n	8.9µM
Cc1nc(N)c(C#N)c(-c2ccc3c(c2)OCO3)c1C	n	n	n	n
CC(C)Sc1ncc(Cl)c(C(=O)Nc2nc3ccc(S(C)(=O)=O)cc3s2)n1	x	n	x	n
O=S(=O)(NC1CC(NS(=O)(=O)OCC(Cl)(Cl)Cl)C2CCCCC12)OCC(Cl)(Cl)Cl (stereo not given)	n	n	n	79.4µM
COC(=O)N1C(c2ccccc2)=Cc2ccccc2C1CC(C)=O (stereo not given)	x	x	n[11.5 µM]	x
CCOc1ccc(NC(=O)c2c(NCc3ccc(C)o3)sc3c2CCC(C)C3)cc1 (stereo not given)	x	n	x	25.1µM
O=C(O)Cc1sc(-c2cccnc2)nc1-c1ccc(Br)cc1	n	n	n	22µM
COc1ccccc1-c1nc(S(=O)(=O)c2ccccc2)c(N2CCCCC2)o1	n	n	n	0.79µM
Brc1ccc(C2=Nc3cccc4cccc(c34)N2)o1	n	n	n	u
SMILES	RE007 growth inh	TbPYK inhibitor	LmPK inh	Sm TGR block
Cc1c(N)nc([C@@H](CC(N)=O)NC[C@H](N)C(N)=O)nc1C(=O)N[C@H](C(=O)N[C@@H](C)[C@@H](O)[C@@H](C)C(=O)N[C@H](C(=O)NCCc1nc(-c2nc(C(=O)NCCCN[C@H](C)c3ccccc3)cs2)cs1)[C@H](C)O)[C@@H](O[C@H]1O[C@@H](CO)[C@H](O)[C@@H](O)[C@H]1O[C@H]1O[C@@H](CO)[C@@H](O)[C@H](OC(N)=O)[C@H]1O)c1cnc[nH]1	x	n	x	x
COc1ccc(NC(=O)/C=C/c2ccco2)cn1	n	n	n	8.9µM
COCCn1c(SCC(=O)N2CCC(C)CC2)nc2ccccc2c1=O	n	n	n	n
OCCCc1nc2n(n1)C(c1cccs1)C=C(c1ccccc1)N2 (stereo not given)	x	x	n	u
Cc1ccc(S(=O)(=O)/N=C2/NC(=O)/C(=C\c3ccco3)S2)cc1	n	n	n	u
CCOc1ccc(CN(C)C(=O)CCl)cc1	n	n	n	16µM
CCOC(=O)c1c(-c2ccccc2)nc2c(C)cccn12	14.1µM	n	n	n
CC1(C)CC(=O)C2=C(C1)N(Cc1ccco1)C(=O)C2(NC(=O)c1ccc(Cl)cc1Cl)C(F)(F)F (stereo not given)	n	n	n	n
Cc1ccc(/C(C#N)=C\c2ccc(N3CCOCC3)o2)cc1	u	u	n	3.2µM
COc1ccc(C(=O)C2CCCN(C(=O)CCc3scnc3C)C2)c(C)c1 (stereo not given)	n	n	n	32µM
COc1ccc(C2CC(=O)N3CN(c4ccc(C)c(Cl)c4)CSC3=C2C#N)cc1OC (stereo not given)	n	u	n	50µM
CCC(C)NC(=O)c1ccc2nc(CCc3ccccc3)oc2c1 (stereo not given)	x	n	x	n
CCC(C)NC(=O)c1ccc2c(c1)S(=O)(=O)c1ccccc1C2=O (stereo not given)	n	n	n	18µM
CCC(c1nnc(SCc2nc3ccccc3s2)n1Cc1ccccc1)N(C)C (stereo not given)	n	n	n	n
Cc1ccccc1NC(=O)CSc1nc(=O)n(CCN2CCOCC2)c2c1CCC2	x	n	x	n
COc1ccc([C@@H]2CC(=O)c3c(O)cc(O[C@H]4O[C@@H](CO[C@H]5O[C@@H](C)[C@@H](O)[C@@H](O)[C@@H]5O)[C@@H](O)[C@@H](O)[C@@H]4O)cc3O2)cc1O	x	n	x	x
CCC(CC)C(=O)Nc1nnc(SCc2cc(=O)c3ccccc3[nH]2)s1	x	n	x	n
Cc1c(Cl)ccc2c1NC(=O)[C@]21N[C@@H](CCC(N)=O)[C@H]2C(=O)N(c3ccc(F)cc3)C(=O)[C@H]21	n	n	n	13µM
C[C@@H]1CCN(C(=O)CC#N)C[C@@H]1N(C)c1ncnc2[nH]ccc12	x	n	x	x
Cn1cc(CN(C(=O)Nc2ccccc2)C2CCCCC2)c2ccccc21	x	n	x	n
CC1=CC(c2ccccc2)n2nc(N3C(=O)c4ccccc4C3=O)nc2N1 (stereo not given)	n	n	n	35µM
CC1CC(C)CN(C(=O)c2ccc(-c3ccc([N+](=O)[O-])cc3)o2)C1 (stereo not given)	u	n	x	3.2µM
Cc1ccc(CNC(=O)c2cn(C)c(=O)c3c2c2ccccc2n3C)o1	n	n	n	22.4µM
O=C(COc1ccc(Cl)cc1)NCC(c1ccco1)S(=O)(=O)c1ccc(F)cc1 (stereo not given)	x	n	x	25.1µM
Cc1ccc(CN2CCN(Cc3nc4ccccc4nc3C)CC2CCO)cc1 (stereo not given)	n	n	n	31.6µM
COc1ccc(CN2CCN(CCc3ccccc3)C(CCO)C2)c(O)c1 (stereo not given)	n	n	n	45µM
O=C(NCC(c1ccco1)S(=O)(=O)c1cccs1)c1ccccc1F (stereo not given)	x	n	x	11µM
